34 targets from the supplement of paper PMC4188521 can be followed below.

Compound in the test: CCc1cnn2c(NCc3ccc[n+]([O-])c3)cc(N3CCCC[C@H]3CCO)nc12 [dinaciclib]
Kind of test: cell viability remaining relative to DMSO control; higher = less cytotoxic (more viable cells). The note with it: 100 nM; 24 h. An outline of the steps:
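Remaining viability, expressed as a percentage of the DMSO control, compares luminescence in treated wells with that in DMSO-treated control wells. Solid tumour cell lines from commercial banks received 100 nM of the test compound for 24 hr, with final DMSO kept at ≤0.2%. Viability was read as ATP luminescence using CellTiter-Glo, and values are means from 2–6 plates run in triplicate wells.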
In the case of H28, the cell viability remaining came to 107%.
With SNB19, the cell viability remaining was 70.1%.
The same measure for HEC1B: 94.1%.
The same measure for HUPT4: 9.8%; for LS1034: 75%; for SKMEL31: 66.9%.
Next, DKMG: 44%; H522: 80.6%.
In the case of OVCAR4, the cell viability remaining amounted to 49.6%.
The same measure for HCC1806: 60%; for OVTOKO: 95.4%.
The same measure for HS746T: 83%.
The same measure for COV644: 23.3%; for SCC9: 64.4%.
As to HEC108, the cell viability remaining stood at 63%.
Turning to HCT116, the cell viability remaining stood at 55.4%.
The same measure for SJSA1: 66.7%.
With H23, the cell viability remaining worked out at 41.9%.
Next, OAW28: 63.1%; GRM: 47%; T98G: 53.4%.
Consider HS839T, for which the cell viability remaining came to 97.6%.
Next, D283MED: 43%; U87MG: 63%.
With CCFSTTG1, the cell viability remaining came to 70.6%.
The same measure for NCI-H1395: 36%.
Next, NCI-H2110: 56.9%; COLO205: 22.4%.
HT1080: the cell viability remaining came out at 88.8%.
Next, SHP77: 50.2%; HMCB: 37.5%.
The same measure for BT20: 45.2%.
As for A673, the cell viability remaining amounted to 29.2%.
Take H1975: the cell viability remaining amounted to 69.4%.
